According to PubChem BioAssay (NCATS):
Results filed as inconclusive are left out. Active and inactive are the calls of the source. Unless noted, the call rests on the fitted dose curve; in most records, active means well fitted curve in the direction sought with a large enough effect; inconclusive means small, poorly fitted or top-dose-only effect, or another doubt; inactive means no such curve, though single readings can be large; an effect the other way counts as inactive or inconclusive.

How the values were obtained:
[1] = Cell Viability - BJ (AID 421; calls by dose curve;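 further: potency means the concentration at half of the fitted maximal effect; cells exposed to compound for 40 hours at 37 °C before readout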); conditions: BJ fibroblast viability, qHTS
Summary of the method: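 Luminescent ATP signal (CellTiter-Glo, 20 min at room temperature) served as the read-out of viable BJ cells after 40 hours of compound treatment. Responses were scaled between DMSO and 100 uM tamoxifen, and AC50 values were obtained by Hill modeling.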

[2] = Cell Viability - Jurkat (AID 426;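 active means dose-dependent loss of cell ATP signal giving a full or clear fitted curve, ranked by lower potency value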;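 further: potency means the concentration at half of the fitted maximal effect; cells exposed to compound for 40 hours at 37 °C before ATP read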); conditions: qHTS
Summary of the method: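 Seed 5000 Jurkat E6-1 cells/well; add compound; incubate 40 hr at 37 °C; add CellTiter-Glo; wait 20 min at room temperature; read luminescence. Fit concentration-response with Hill equation for AC50.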

[3] = Cell Viability - Hek293 (AID 427;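 active means compounds whose dose-response curve shows a full or clear partial loss of cell viability, called from curve shape rather than a numeric limit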;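 further: potency means the concentration at half of the fitted maximal effect; cells exposed to compound for 40 hours at 37 °C before reading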); conditions: qHTS
Summary of the method: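 Luminescent ATP read-out (CellTiter-Glo, 20 min RT) after 40 hr compound exposure at 37 °C in complete medium. Signal normalized to DMSO (basal) and 100 uM tamoxifen (100% inhibition); concentration-response fitted with the standard Hill equation to give AC50.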

[4] = Cell Viability - HepG2 (AID 433; calls by dose curve;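 further: potency means the concentration at half of the fitted maximal effect; potency for ATP loss meaning cytotoxicity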); conditions: qHTS
Summary of the method: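 HepG2 hepatocellular carcinoma cells (1500/well) were treated with compounds for 40 h at 37 °C in complete medium; intracellular ATP was read by CellTiter-Glo luminescence. Data were normalized to DMSO and 100 uM tamoxifen, and AC50 came from Hill fits.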

[5] = Cell Viability - MRC5 (AID 434; calls by dose curve;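 further: potency means the concentration at half of the fitted maximal effect; potency reflects cytotoxicity seen as loss of intracellular ATP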); conditions: MRC5 lung fibroblast viability, qHTS
Summary of the method: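 MRC5 normal human lung fibroblasts (1500/well) were treated with compounds for 40 hr at 37 °C in complete medium, and viable cells were measured as intracellular ATP by CellTiter-Glo luminescence. AC50 came from Hill fits, normalized to DMSO and 100 uM tamoxifen.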

[6] = Cell Viability - SK-N-SH (AID 435; calls by dose curve;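 further: potency means the concentration at half of the fitted maximal effect; compound exposure lasted 40 h at 37 °C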); conditions: SK-N-SH neuroblastoma cell viability qHTS
Summary of the method: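 SK-N-SH human neuroblastoma cells (1500/well) were exposed to compounds in complete medium for 40 h at 37 °C, and intracellular ATP was then measured by CellTiter-Glo luminescence. AC50 was taken from Hill fits, normalized to DMSO and 100 uM tamoxifen.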

[7] = target: Mitogen-activated protein kinase 10 (Mus musculus) (UniProt Q61831); test: JNK3 AlphaScreen Assay (AID 530; active means well fitted curve in either direction with a large enough effect, not every such curve was filed as active;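 further: kinase came from lysate of stimulated human HepG2 cells; signal reports phosphorylation of biotinylated GST-cJun 1-79 at Ser73 with 10 µM ATP; on the % scale 0 is the no-effect control and ±100 the full control effect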); conditions: JNK3 lysate, c-Jun phosphorylation; series mostly up to 57.1 µM
Summary of the method: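 JNK3 came from HepG2 lysates pre-activated with IL-1beta and TNF-alpha and phosphorylated biotinylated GST-cJun (1-79) at 10 uM ATP, pH 7.6, room temperature. Compounds were titrated. AlphaScreen signal used anti-phospho-cJun (Ser73) antibody.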

[8] = Cell Viability - N2a (AID 540); conditions: N2a mouse neuroblastoma cell viability; activity change, negative = cytotoxicity: at 92.2 µM (top of the series);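 further: plate controls were DMSO alone for no effect and tamoxifen control for full effect; nearly all actives have a fitted effect of over 45% in size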
Summary of the method: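 First, 1500 N2a cells per well incubate 5 hr at 37 °C; next, compounds are added and incubated 40 hr at 37 °C; finally CellTiter-Glo is added and luminescence read after 20 min, with AC50 derived by Hill modeling.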

[9] = Cell Viability - NIH 3T3 (AID 541); conditions: NIH 3T3 cell viability, qHTS; activity change, negative = cytotoxicity: at 92.2 µM (top of the series);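 further: plate controls were DMSO alone for no effect and tamoxifen positive control for full effect; nearly all actives have a fitted effect of over 25% in size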
Summary of the method: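 AC50 values reflect concentration-dependent loss of intracellular ATP in NIH 3T3 cells after 40 hr treatment in complete culture medium, quantified by luciferase-based luminescence.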

[10] = Cell Viability - HUV-EC-C (AID 542); conditions: HUV-EC-C endothelial cell viability, qHTS; series mostly up to 92.2 µM; further: on the % scale 0 is the no-effect control and ±100 the full control effect; nearly all actives have a fitted effect of over 35% in size
Summary of the method: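 Decrease in cellular ATP, quantified by luciferase luminescence, reflects toxicity in normal human vascular endothelial HUV-EC-C cells given compound for 40 hr in complete culture medium. Values are AC50s from concentration-response curves.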

[11] = Cell Viability - H-4-II-E (AID 543); conditions: H-4-II-E rat hepatoma viability; series mostly up to 92.2 µM; further: on the % scale 0 is the no-effect control and ±100 the full control effect; nearly all actives have a fitted effect of over 35% in size
Summary of the method: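 Here, cytotoxicity is measured in the rat hepatoma line H-4-II-E as loss of intracellular ATP after 40 hr compound treatment, detected by luciferase luminescence.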

[12] = Cell Viability - Renal Proximal Tubule (AID 545); conditions: renal proximal tubule cells viability, primary cells of rat origin; series mostly up to 91.7 µM; further: nearly all actives have a fitted effect of over 40% in size
Summary of the method: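 Primary rat renal proximal tubule cells (1000/well) were treated with compounds for 40 hr at 37 °C in complete medium. Intracellular ATP was measured by CellTiter-Glo luminescence, and AC50 values came from Hill-equation fits of concentration-response data.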

[13] = Cell Viability - Mesenchymal (AID 546); conditions: mesenchymal cells viability, qHTS; series mostly up to 91.7 µM;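 further: cells exposed to compound for 40 hours before reading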
Summary of the method: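 Normal human renal glomerulus-derived kidney mesenchymal cells, 1000 per well in complete medium, were treated with compounds for 40 hr at 37 °C. Viability was read as intracellular ATP by CellTiter-Glo luminescence; AC50 values came from Hill-equation fits of qHTS concentration-response data.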

[14] = Cellular Toxicity (caspase-3) HepG2 (AID 654); conditions: HepG2 caspase-3 activation, luminescence; series mostly up to 92.2 µM;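 further: cells exposed to compound for 16 hours before reading; 0% = DMSO alone and 100% = caspase signal from 100 µM tamoxifen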
Summary of the method: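 qHTS, HepG2, 1500 cells/well, complete medium; cpd 16 h 37 °C; Caspase-Glo 3/7, 20 min RT; lum. Norm: DMSO vs 100 uM tamoxifen; AC50 Hill fit.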

[15] = Cellular Toxicity (caspase-3) Jurkat (AID 655); conditions: Jurkat caspase-3 activation, luminescence; caspase-3 activation: at 92.2 µM (top of the series), DMSO = 0%, tamoxifen = 100%;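 further: cells exposed to compound for 16 h at 37 °C before reading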
Summary of the method: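 Jurkat cells (5000/well) in complete medium were treated with compounds for 16 hr at 37 °C, then Caspase-Glo 3/7 luminescence was read after 20 min at room temperature. Data normalized to DMSO (basal) and 100 uM tamoxifen (100%); AC50 from Hill fit.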

[16] = Cellular Toxicity (caspase-3) HUV-EC-C (AID 656); conditions: HUV-EC-C cells, caspase-3 activation (apoptosis), vehicle = 0, 100 µM tamoxifen = 100%; series mostly up to 92.2 µM
Summary of the method: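 HUV-EC-C endothelial cells, 1000/well, were pre-incubated 5 hr at 37°C, then exposed to compounds for 16 hr at 37°C. Caspase-Glo 3/7 luminescence was read after 20 min at room temperature. AC50 came from Hill fits, normalized to DMSO and 100 uM tamoxifen.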

[17] = Cellular Toxicity (caspase-3) SHSY5Y (AID 657); conditions: SH-SY5Y caspase-3 activation, DMSO zero, 10 µM staurosporine = 100%; series mostly up to 91.7 µM
Summary of the method: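 SH-SY5Y human neuroblastoma cells (1500/well) were treated with compounds for 16 h at 37 °C, then Caspase-Glo 3/7 luminescence was read after 1 h at room temperature. Data normalized to DMSO and 10 uM staurosporine; AC50 from Hill fits.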

[18] = Cellular Toxicity (caspase-3) BJ (AID 658); conditions: BJ fibroblasts, luminescence, normalized: DMSO 0%, staurosporine 100%; series mostly up to 91.7 µM
Summary of the method: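 Luminescent aminoluciferin-substrate cleavage reports caspase 3/7 activity in normal human BJ fibroblasts after 16 hr compound exposure at 37 °C. Normalized to DMSO (basal) and 10 uM staurosporine (100%); AC50 from Hill fit of concentration-response.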

[19] = Cell Viability - SH-SY5Y (AID 544); conditions: SH-SY5Y neuroblastoma cell viability; viability change, negative = cytotoxic: at 92.2 µM (top of the series); further: nearly all actives have a fitted effect of over 55% in size
Summary of the method: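 Cytotoxicity is scored as a concentration-dependent fall in intracellular ATP in human SH-SY5Y cells treated 40 hr in complete culture medium. Potency is expressed as AC50 from a Hill equation fit.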

[20] = Cellular Toxicity (caspase-3) MRC-5 (AID 659); conditions: MRC-5 cells, luminescence, normalized: DMSO 0%, 10 µM staurosporine 100%; series mostly up to 91.7 µM
Summary of the method: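 Luminescence from caspase-cleaved aminoluciferin substrate (Caspase-Glo 3/7, 1 hr RT) reports caspase 3/7 activity in MRC-5 lung fibroblasts after 16 hr compound exposure. Normalized to DMSO basal and 10 uM staurosporine as 100%; AC50 from Hill fits.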

Nc1nc(-c2ccccc2)cs1
inactive: Potency [1] > 92 µM | Potency [2] > 92 µM | Potency [3] > 92 µM | Potency [4] > 92 µM | Potency [5] > 92 µM | Potency [6] > 92 µM | outcome [7] | activity change, negative = cytotoxicity [8] -4.72% | Potency [9] | Potency [10] | Potency [11] | Potency [12] | Potency [13] | Potency [14] | caspase-3 activation [15] -3.96% | outcome [16] | outcome [17] | outcome [18]

CC(C)=CCl
inactive: Potency [1] > 92 µM | Potency [2] > 92 µM | Potency [3] > 92 µM | Potency [4] > 92 µM | Potency [5] > 92 µM | Potency [6] > 92 µM | outcome [7] | activity change, negative = cytotoxicity [8] 1.02% | Potency [9] | Potency [10] | Potency [11] | Potency [19] | Potency [12] | Potency [14] | caspase-3 activation [15] -0.417% | outcome [16] | outcome [17] | outcome [18] | outcome [20]

CC1CCC2CC1C2(C)C (configuration not stated)
inactive: Potency [1] > 92 µM | Potency [2] > 92 µM | Potency [3] > 92 µM | Potency [4] > 92 µM | Potency [5] > 92 µM | Potency [6] > 92 µM | outcome [7] | activity change, negative = cytotoxicity [8] -4.47% | Potency [9] | Potency [10] | Potency [11] | Potency [19] | Potency [12] | Potency [14] | caspase-3 activation [15] -1.25% | outcome [16] | outcome [17] | outcome [18] | outcome [20]

CCCCC(CC)CO (configuration not stated)
inactive: Potency [1] > 92 µM | Potency [2] > 92 µM | Potency [3] > 92 µM | Potency [4] > 92 µM | Potency [5] > 92 µM | Potency [6] > 92 µM | outcome [7] | activity change, negative = cytotoxicity [8] -1.19% | Potency [9] | Potency [10] | Potency [11] | Potency [19] | Potency [12] | caspase-3 activation [15] 0.69% | outcome [16] | outcome [17] | outcome [20]

Nc1cc(Cl)c(N)c(Cl)c1
inactive: Potency [1] > 92 µM | Potency [2] > 92 µM | Potency [3] > 92 µM | Potency [4] > 92 µM | Potency [5] > 92 µM | Potency [6] > 92 µM | outcome [7] | activity change, negative = cytotoxicity [8] -5.31% | Potency [9] | Potency [10] | Potency [11] | Potency [12] | Potency [13] | Potency [14] | caspase-3 activation [15] 3.71% | outcome [16] | outcome [17] | outcome [18] | outcome [20]
